# Screening results: PubChem BioAssay, National Center for Advancing Translational Sciences (NCATS)
# Tau fluor counter: counter-screen for tau fibril formation inhibitors. actives 0.93% (n = 280,000). Potency, µM (doses to about 57.7 µM). tau K18 P301L Alexa594 fluorescence, heparin fibrillization; further: nearly all actives have a fitted effect of over 55% in size
#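 Human K18 P301L tau (15 uM unlabeled plus 0.24 uM Alexa 594-labeled, final) in 100 mM sodium acetate pH 7 was mixed with compound and 20 uM heparin and incubated 6 hr at 37 C.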
# KDM4E inh: inhibitors of human JMJD2E histone demethylase. JMJD2E catalytic domain, FDH-coupled NADH fluorescence (FDH is formaldehyde dehydrogenase). Potency, µM (titrated, usually from 57.1 µM), actives largely listed as inhibitors. actives 1.6% (n = 230,000). AID 2147; active means well fitted inhibition curve with a large enough effect, not every such curve was filed as active; inconclusive means small, poorly fitted or top-dose-only effect, or another doubt; inactive means no such curve, though single readings can be large or run the other way; further: nearly all actives have a fitted effect of over 50% in size
# Tau fibril ThT: tau fibrillization inhibition (ThT binding) | P10636 | recombinant tau K18 P301L, heparin-induced fibrillization, ThT fluorescence | Potency, µM (highest dose often 57.4 µM), actives largely listed as inhibitors | actives 2.1% (n = 270,000); further: nearly all actives have a fitted effect of over 55% in size
# Target sequence (P10636 561-689 P618L limits assumed): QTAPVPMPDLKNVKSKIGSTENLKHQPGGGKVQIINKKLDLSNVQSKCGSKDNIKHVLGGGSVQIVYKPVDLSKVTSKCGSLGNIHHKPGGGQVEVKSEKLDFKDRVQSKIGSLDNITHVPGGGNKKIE
#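 Using a mix of unlabeled (15 uM) and Alexa 594-labeled (0.24 uM) tau K18 P301L, heparin-triggered fibrillization over 6 hr at 37 C was scored by ThT fluorescence.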
# HPGD inh: HPGD (human) dehydrogenase inhibition. Potency, µM, most hits filed as inhibitors. AID 894. actives 4.3% (n = 150,000). P15428. purified HPGD, NADH fluorescence kinetic, PGE2 substrate; active means well fitted inhibition curve with a large enough effect, not every such curve was filed as active; inconclusive means small, poorly fitted or top-dose-only effect, or another doubt; inactive means no such curve, though single readings can be large or run the other way
#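 20 nM HPGD preincubated 15 min at room temperature with compound in 50 mM Tris-HCl pH 8, 0.01% Tween 20. Started with 1 mM NAD+ and 30 uM prostaglandin E2; NADH fluorescence (360/450 nm) read 5 times over 30-s intervals, last minus first.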
# ALDH1A1 inh: blocks purified human ALDH1A1 activity; P00352; Purified ALDH1A1, NADH fluorescence, propionaldehyde substrate; Potency, µM (titrated, usually from 75.3 µM), actives largely listed as inhibitors; actives 7.3% (n = 220,000); active means well fitted inhibition curve with a large enough effect, not every such curve was filed as active; inconclusive means small, poorly fitted or top-dose-only effect, or another doubt; inactive means no such curve, though single readings can be large or run the other way
# Target sequence (P00352 whole entry, looked up): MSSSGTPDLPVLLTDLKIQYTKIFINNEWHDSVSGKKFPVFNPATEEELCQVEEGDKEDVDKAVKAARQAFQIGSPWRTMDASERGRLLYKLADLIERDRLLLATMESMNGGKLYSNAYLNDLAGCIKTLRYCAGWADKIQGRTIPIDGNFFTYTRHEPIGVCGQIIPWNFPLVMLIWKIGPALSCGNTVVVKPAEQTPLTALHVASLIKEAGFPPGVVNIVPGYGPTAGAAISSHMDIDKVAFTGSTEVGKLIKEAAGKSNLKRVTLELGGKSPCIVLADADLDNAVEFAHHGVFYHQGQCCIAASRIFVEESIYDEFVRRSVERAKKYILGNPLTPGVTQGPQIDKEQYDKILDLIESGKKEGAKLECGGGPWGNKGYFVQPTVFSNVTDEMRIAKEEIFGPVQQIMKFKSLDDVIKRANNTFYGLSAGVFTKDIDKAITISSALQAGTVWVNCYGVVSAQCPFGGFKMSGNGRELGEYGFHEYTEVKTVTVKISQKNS
# Tau fibril FP: inhibitors of human tau fibril formation. P10636. K18 P301L tau heparin fibrillization, Alexa594 FP, 6 h. Potency, µM (titrated, usually from 57.7 µM), actives largely listed as inhibitors. actives 0.39% (n = 280,000). AID 1468; further: nearly all actives have a fitted effect of over 55% in size
#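 Read-out: fluorescence polarization of Alexa 594-labeled tau (0.24 uM), 555 nm excitation, 632 nm emission. Mixtures held 15 uM unlabeled K18 P301L, compound and 20 uM heparin, pH 7 acetate buffer, incubated 6 hr at 37 C.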
# A number is an active result; n = inactive; u = inconclusive; x = no result given; [ ] = dose if it differs, or a comment. An excerpt weighted towards active compounds, which were near 9.9% of everything screened. Unless noted, the call rests on the fitted dose curve; in most records, active means well fitted curve in the direction sought with a large enough effect; inconclusive means small, poorly fitted or top-dose-only effect, or another doubt; inactive means no such curve, though single readings can be large; an effect the other way counts as inactive or inconclusive.
SMILES,Tau fluor counter,KDM4E inh,Tau fibril ThT,HPGD inh,ALDH1A1 inh,Tau fibril FP
Cc1c(Br)c(C(=O)NNC(=O)c2ccc(C(C)(C)C)cc2)nn1C,n,n,x,x,x,n
CN(C)c1ccc(C(CC(=O)O)NC(=O)c2ccc(Cl)cc2)cc1 (stereo not given),n,n,n,n,18µM,n
O=C(N/N=C/c1sc2ccccc2c1O)c1cccc2ccccc12,u,25.1µM,10µM,n,n,n
O=C(CSc1nc2c([nH]c3ccccc32)c(=O)n1-c1ccccc1)N1CCOCC1,n,n,n,n,2.51µM,n
O=C(NCc1ccco1)c1cnn2c1NC(c1ccccc1)CC2C(F)(F)F (stereo not given),n,n,n,28.2µM,n,n
COc1cc(Cl)c(C)cc1NC(=O)c1cnn(-c2ccc(F)cc2F)c1C1CCN(C(=O)OC(C)(C)C)CC1,n,x,n,x,x,n
COc1cc(NC(=O)CSc2nc(C)c(C(=O)Nc3ccccc3)c(-c3ccc(OC)c(OC)c3)c2C#N)c(OC)cc1Cl,n,x,n,x,x,n
Cc1sc2nc(SCC(=O)NCc3cccs3)[nH]c(=O)c2c1C,n,n,n,25µM,n,n
COc1ccc(CCN2C(=O)C3C4C=CC(C3C2=O)C2C(=O)N(CCc3ccc(OC)c(OC)c3)C(=O)C42)cc1OC (stereo not given),n,n,n,n,n,n
CCN(CC)S(=O)(=O)c1ccc(C)c(NC(=O)/C=C/c2cccs2)c1,n,n,n,n,0.708µM,n
Cc1ccco1,x,x,x,n,n,x
Nc1cc(N)nc(SCc2cc(=O)oc3cc4c(cc23)CCC4)n1,n,n,n,n,u,n
O=C(c1ccc(COc2ccccc2[N+](=O)[O-])o1)N1CCCCC1,n,n,n,22.4µM,u,n
Cc1ccc(S(=O)(=O)/N=C(\c2ccccc2)N(C)S(=O)(=O)c2ccccc2)cc1,n,u,n,n,u,n
NC(N)=NS(=O)(=O)c1ccc(NC(=S)NC(=O)c2ccc3c(c2)OCO3)cc1,n,n,n,x,25µM,n
Nc1nc(NCc2ccco2)nc(N2CCCC2)c1[N+](=O)[O-],n,n,n,x,4µM,n
COc1ccc(N2CCN(S(=O)(=O)c3csc(C(N)=O)c3)CC2)cc1,n,x,n,x,x,n
O=C(c1ccccc1Cl)n1nc(-c2ccco2)nc1NCc1cccs1,u,x,n,x,x,n
CN(C)c1ccc(NC(=O)Cn2c(=O)n(Cc3ccccc3)c(=O)c3ccccc32)cc1,18µM[quencher],n,u,n,n,n
Cc1ccc(C(C(=O)NC2CCCCC2)N(Cc2ccccc2)C(=O)Cc2c[nH]c3ccccc23)o1 (stereo not given),n,n,n,n,u,n
CC(C)(C)NC(=O)CN1CCN(C(=O)CCl)CC1,n,n,n,x,0.32µM,n
OC(CNCc1ccc(Cl)cc1)C(F)(F)F (stereo not given),n,n,n,x,n,n
CCc1ccc(-n2nc(C)c3c(C)cc(=O)n(CC(=O)N4CCCc5ccccc54)c32)cc1,n,x,u,x,x,n
NS(=O)(=O)c1ccc(NC(=O)CN2CCCN(S(=O)(=O)c3ccc(F)cc3)CC2)cc1,n,n,n,x,u,n
Cc1ccc2c(c1)c1c(n2C)C(C(N)=O)CCC1 (stereo not given),n,n,n,n,n,n
SMILES,Tau fluor counter,KDM4E inh,Tau fibril ThT,HPGD inh,ALDH1A1 inh,Tau fibril FP
CCN(CC)c1ccc(C(=S)NCc2ccccc2)cc1,u,n,u,x,10µM,n
C=CCNC(=O)CSc1nc2cc(C(=O)OCC)ccc2n1CC,n,n,n,25.1µM,n,n
COc1cccc2c1C(=O)c1ccc3ccccc3c1C2=O,u,n,u,n,u,u
O=C(CSc1nc2scc(-c3ccco3)c2c(=O)n1-c1ccccc1)N1CCOCC1,n,n,n,n,u,n
O=C(O)c1ccc(CSc2n[nH]c(-c3ccco3)n2)cc1,n,n,u,2.82µM,u,n
Cc1ccc(N=Nc2ccc(O)c3ncccc23)cc1C,n,n,u,x,n,n
O=[N+]([O-])c1ccc(Cl)c(/C=N/n2c(C3CCCCC3)n[nH]c2=S)c1,n,n,n,0.631µM,u,n
COc1ccc([N+](=O)[O-])cc1N(CC(=O)O)S(C)(=O)=O,n,n,n,x,32µM,n
O=C(Nc1nc(-c2ccccc2)cs1)c1cccs1,n,n,n,x,n,n
COc1cccc(/C=N/Nc2nc3ccccc3n3cnnc23)c1O,n,28µM,u,n,u,n
CC(=O)N1CCN(c2ccc(Nc3ncnc4c3oc3ccccc34)cc2)CC1,u,u,4.5µM,n,u,n
Oc1ccc2ccccc2c1/C=N/Nc1ccccc1,11µM[quencher],7.9µM,18µM,u,18µM,u
Cc1ccc(C)c(NS(=O)(=O)c2cc3c(cc2Cl)NC(=O)CO3)c1,14µM[quencher],x,n,x,x,n
CCOc1ccc(N=Nc2c(C)noc2C)cc1,n,n,15.8µM,x,n,n
O=C(N/N=C/C(Cl)=C/c1ccc([N+](=O)[O-])cc1)C(=O)Nc1ccccc1C(=O)O,u,n,3.2µM,x,u,n
O=C(Nc1ccc2oc(-c3ccccc3)nc2c1)c1cccnc1,n,n,n,n,u,n
Cc1cccc(NC(=O)CCc2c(C)nc3nc(CNC(=O)c4cccc(F)c4)nn3c2C)c1,n,x,n,x,x,n
CCOc1ccc(C(=O)c2cccs2)cc1,n,n,n,15.8µM,n,n
COC(=O)c1sccc1S(=O)(=O)N(CC(=O)Nc1c(C)cccc1C)c1ccc(C)c(C)c1,n,x,n,x,x,n
O=C(Nc1cccc(Cl)c1)Nc1nccs1,u,n,n,n,n,u
COc1cccc(Cn2c(=O)c(-c3cccs3)nc3cnc(N4CCN(C)CC4)nc32)c1,x,x,x,n,n,x
CCOc1ccc(N=C(C)C2=C(O)c3ccccc3C2=O)cc1,u,n,x,x,x,n
O=C(C1CC1)N1CCc2cc(Br)cc(S(=O)(=O)NCc3ccco3)c21,n,n,u,n,2µM,n
CCCCC(=O)Nc1ccc2c3c(cccc13)C(=O)N2CC,n,n,u,n,7.1µM,n
Cc1ccc(Cl)cc1N1CCN(S(=O)(=O)c2ccc3oc(=O)c4ncn(C)c4c3c2)CC1,n,x,n,x,x,n
CC(=O)N1CCN(c2ccc(NCc3cccs3)cc2)CC1,n,u,28.2µM,n,u,u
CCC(=O)Nc1sc2c(c1C(=O)Nc1ccccc1C)CCC(C)C2 (stereo not given),n,x,n,x,x,n
